In PubChem BioAssay AID686978 (National Center for Advancing Translational Sciences (NCATS), 2013):
In all, about 420,000 compounds went through this assay and about 64,000 (15%) were called active. Inconclusive results (about 27%) are left out. Only a sample is shown. Unmarked numbers belong to inactive results. Calls follow the shape of the dose curve; as a rule, active = well fitted inhibition curve with a large enough effect; inconclusive = small, poorly fitted or top-dose-only effect; inactive = flat fitted curve, though single readings scatter.

assay: qHTS for Inhibitors of human tyrosyl-DNA phosphodiesterase 1 (TDP1): qHTS in cells in absence of CPT; conditions: DT40 Tdp1-/- hTDP1 cells, no CPT, ATP luminescence, 48 h; activity change, negative = growth inhibition: at 46.2 µM (top of the series); also: nearly all actives have a fitted effect of over 55% in size
Procedure, shortened: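 Compound effects on proliferation are scored in DT40 Tdp1-/-;hTDP1 cells in the absence of CPT. ATP levels (CellTiter-Glo luminescence) are recorded after a ≥48 hr, 37 °C incubation.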
% is scaled to controls: 0 for no effect and ±100 for the full control effect; potency is read from the fitted curve at half-maximal effect.

Point of comparison: `O=C(COC(=O)c1ncc(Cl)c(Cl)c1Cl)NCc1ccccc1`, “activity change, negative = growth inhibition” value 2.04%. Against it:
- CCOC(=O)N1CCN(CC(=O)c2ccc3c(c2)CCN3)CC1 — lower, -13.7%
- CC(OC(=O)CNC(=O)c1ccc(Cl)c([N+](=O)[O-])c1)C(=O)NCc1ccco1 (stereo not drawn) — lower, 0.37%
- CC(CC(=O)Nc1ccccc1)n1ccnc1 (stereo not drawn) — higher, 36.8%
- COc1ccccc1Oc1ccc(N2CC(C(=O)OCC(=O)c3ccc(F)cc3)CC2=O)cc1 (stereo not drawn) — lower, -21.1%
- Cc1ccc(N(CC(=O)Nc2cc(C)cc(C)c2)S(=O)(=O)c2cccc3nonc23)cc1 — lower, -14.4%
- COc1cccc(NC(=O)CN(C)S(=O)(=O)c2ccc(C)cc2)c1 — lower, -27.5%
- CN1CCN(CC(=O)Nc2cccc([N+](=O)[O-])c2)CC1 — lower, -6.25%
- Cc1ccc(S(=O)(=O)N(Cc2cccc([N+](=O)[O-])c2)C(=O)N2CCN(C)CC2)cc1 — lower, -4.4%
- CCn1cc(/C=C(\NC(=O)c2cc(OC)c(OC)c(OC)c2)C(=O)N2CCN(C)CC2)c2ccccc21 — lower, 1.95%
- CCCCCN1CC(O)=C(c2nc(-c3ccc(Cl)cc3)cs2)C1=N — lower, -0.478%
- Cc1ccc(-n2nc(N)c3c(=O)oc(N(C)C)nc32)cc1 — lower, -0.449%
- CN(c1ccccn1)c1ncnc2[nH]ncc12 — higher, 18.8%
- Nc1ccccc1C(=O)NC1CCCCNC1=O (stereo not drawn) — lower, -4.17%
- O=C1CN(C(=O)COc2c(Cl)cccc2Cl)c2ccccc2N1 — lower, -19.7%
- CCCCn1c(N)c(N(CC(C)C)C(=O)c2cccc(S(=O)(=O)N3CC(C)OC(C)C3)c2)c(=O)[nH]c1=O (stereo not drawn) — lower, -3.62%
- Cc1ccc(NC(=O)NC(=O)c2ccccc2)cc1F — lower, -4.06%
- COc1ccccc1Nc1nc(N)nc(CSC(=S)N2CCOCC2)n1 — lower, -14.6%
- CCc1ccc(CNC(=O)C2CCCN(c3nc4ccccc4o3)C2)cc1 (stereo not drawn) — lower, -10.1%
- CC(NS(=O)(=O)c1ccc(OCC(=O)N2CCCC2)cc1)c1ccccc1 (stereo not drawn) — lower, -0.332%
- CC(=O)N1CCC2(CCCN(c3ncccn3)C2)CC1 — higher, 5.85%
- CC(Oc1ccc(F)cc1)C(=O)N1CCN(c2ncccn2)CC1 (stereo not drawn) — lower, 1.97%

With `Cc1ccc(S(=O)(=O)N(CC(=O)Nc2cccc([N+](=O)[O-])c2)Cc2ccc(Cl)cc2)cc1` the Potency was 25.9 µM (active).
For `COc1ccc(C)cc1S(=O)(=O)N(CC(=O)Nc1cccc([N+](=O)[O-])c1)c1ccc(C)cc1`, the Potency was 13 µM (active).
With `c1ccc(CNc2ncnc3[nH]ncc23)cc1` the Potency was 23.1 µM (active).
With `Cc1ccc(NC2=C(c3ccc(C(F)(F)F)cc3)C(=O)c3ccccc32)cc1F` the Potency was 8.2 µM (active).
In the case of `CCOC(=O)c1cnc(Nc2nc3ccccc3o2)nc1CSC(=S)N1CCCCC1`, the Potency is reported as 0.0326 µM (active).
For `CC12CCC(C(=O)N3CCN(c4ncccn4)CC3)(c3nc4ccccc4nc31)C2(C)C` (stereo not drawn), the Potency was 23.1 µM (active).
